Results filed as inconclusive are left out. Where a call stands in place of a potency, no number is given. The source made the active and inactive calls. Calls come from the whole dose curve; as a rule, active = well fitted curve in the direction sought with a large enough effect; inconclusive = small, poorly fitted or top-dose-only effect, or another doubt; inactive = no such curve, though single readings can be large; an effect the other way counts as inactive or inconclusive.
Assays:
[1] = qHTS assay to identify small molecule inhibitors of chordoma cells - UCH-1 (AID 1259355); details: UCH-1 chordoma viability, CellTiter-Glo, 48 h, combination; series mostly up to 46.1 µM; note: nearly all actives have a fitted effect of over 55% in size
Outline: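 Screening used approved and investigational drugs in 15-point titration against 800 seeded cells per well. A fixed combination of auranofin with camptothecin, doxorubicin, rubitecan and topotecan followed compound addition, and growth was scored by CellTiter-Glo after 48hr.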

[2] = qHTS assay to identify small molecule inhibitors of chordoma cells - UCH-2 (AID 1259356); details: UCH-2 chordoma viability, CellTiter-Glo ATP luminescence, 48 h; series mostly up to 46.1 µM
[3] = P-glycoprotein substrates identified in KB-8-5-11 adenocarcinoma cell line, qHTS therapeutic library screen (AID 1346987); details: KB-8-5-11 (P-gp overexpressing) viability, CellTiter-Glo, 72 h; series mostly up to 44.5 µM; note: nearly all actives have a fitted effect of over 65% in size
Outline: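 Compounds are pinned in dose-response onto KB-8-5-11 cells (500 cells/well, colchicine-free medium) and left 72 h at 37 degree C. CellTiter-Glo luminescence then yields AC50 values.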
Potency is the fitted concentration of half-maximal effect.

Row | SMILES | Potency [1] | Potency [2] | Potency [3]
1 | O[C@H]1[C@H]2[C@H](O)CCCN2C[C@H]1O | inactive | inactive | inactive
2 | CCN(CC)C(=O)/C(Cl)=C(\C)OP(=O)(OC)OC | inactive | inactive | inactive
3 | ClC(Cl)(Cl)Cl | inactive | inactive | inactive
4 | COCC(C)N(C(=O)CCl)c1c(C)csc1C (centres undefined) | inactive | inactive | inactive
5 | CCNC1(c2cccs2)CCCCC1=O (centres undefined) | inactive | inactive | inactive
6 | CC(=O)O[C@H]1CC[C@H]2[C@@H]3CCC4=CC(=O)CCC4=C3C=C[C@]12C | inactive | inactive | 7.31 µM (active)
7 | CCCCCCCCOC(=O)c1ccccc1C(=O)OCCCCCCCC | inactive | inactive | inactive
8 | C=CCC1(C(C)CCC)C(=O)N=C(S)NC1=O (centres undefined) | inactive | – | inactive
9 | CCC1(c2ccccc2)C(=O)NC(=O)N(C)C1=O (centres undefined) | inactive | inactive | inactive
10 | CN1[C@@H]2CC[C@H]1CC(OC1c3ccccc3CCc3ccccc31)C2 (some centres undefined) | – | inactive | –
11 | N#CC1(N2CCCCC2)CCCCC1 | inactive | inactive | inactive
12 | F/C(COc1ccc2c(c1)[nH]c1ccccc12)=C1/CN2CCC1CC2 | inactive | inactive | inactive
13 | C[N+]1(C)[C@@H]2CC[C@H]1CC(OC(=O)c1c[nH]c3ccccc13)C2 (some centres undefined) | inactive | inactive | inactive
14 | C[C@]12CC[C@H](O)C[C@H]1CC[C@@H]1[C@@H]2CC[C@]2(C)[C@@H](c3ccc(=O)oc3)C[C@H]3O[C@]132 | 6.31 µM [with auranofin plus four topoisomerase inhibitors] (active) | 6.51 µM (active) | 1.84 µM (active)
